Results from PubChem BioAssay AID596 (National Center for Advancing Translational Sciences (NCATS), 2007).
Hit rate of the full screen: of about 71,000 compounds, about 1,400 (2%) were called active. Another 3% or so got no clear call; they are omitted. This is one part of a sample in which actives are shown more often than they occur. Calls come from the whole dose curve; as a rule, active = well fitted curve in the direction sought with a large enough effect; inconclusive = small, poorly fitted or top-dose-only effect; inactive = no such curve, though single readings can be large or run the other way. Non-standard residues stand in square brackets, D forms with d. Residues, ends and D or L forms follow the SMILES beside them. ξ: configuration not given here. ξV = CC(C)C(N)C(=O)O

Molecular target: Microtubule-associated protein tau (Homo sapiens) (UniProt P10636)
Sequence (P10636 whole entry, looked up): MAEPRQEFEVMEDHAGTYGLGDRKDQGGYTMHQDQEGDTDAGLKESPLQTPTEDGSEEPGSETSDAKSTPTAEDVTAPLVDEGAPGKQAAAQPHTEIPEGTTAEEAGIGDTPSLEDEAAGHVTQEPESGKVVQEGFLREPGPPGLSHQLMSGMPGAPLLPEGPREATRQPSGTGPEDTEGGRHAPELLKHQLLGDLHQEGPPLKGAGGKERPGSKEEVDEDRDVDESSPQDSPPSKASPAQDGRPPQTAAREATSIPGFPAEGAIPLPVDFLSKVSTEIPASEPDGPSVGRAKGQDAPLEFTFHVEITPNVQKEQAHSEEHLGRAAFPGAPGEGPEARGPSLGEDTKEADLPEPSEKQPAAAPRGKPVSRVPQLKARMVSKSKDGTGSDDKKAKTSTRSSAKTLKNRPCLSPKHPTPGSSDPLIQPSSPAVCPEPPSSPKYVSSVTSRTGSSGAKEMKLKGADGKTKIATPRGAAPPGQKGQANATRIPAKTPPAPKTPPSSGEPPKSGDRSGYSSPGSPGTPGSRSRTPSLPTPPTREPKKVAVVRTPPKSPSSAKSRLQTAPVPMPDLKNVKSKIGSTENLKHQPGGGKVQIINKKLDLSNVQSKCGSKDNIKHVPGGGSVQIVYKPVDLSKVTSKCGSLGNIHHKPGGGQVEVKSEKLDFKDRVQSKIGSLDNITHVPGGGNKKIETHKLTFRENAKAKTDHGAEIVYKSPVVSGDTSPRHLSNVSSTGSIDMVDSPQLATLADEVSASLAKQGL
Experiment: qHTS Assay for Tau Filament Binding
Settings: recombinant tau filaments, thioflavin S fluorescence, 15 h, filaments grown with octadecylsulfate alongside compound; series mostly up to 57.1 µM; activity change, negative = inhibition: at the top concentration
Outline: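 Thioflavine S fluorescence (ex 450, em 510 nm) reports filaments formed from 1 uM human tau plus 30 uM ODS over 15 h at 37 C (10 mM HEPES pH 7.4, 100 mM NaCl, 5 mM DTT); compounds displacing dye or blocking filaments lower signal.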
% is set by controls: 0 for no effect and ±100 for the full control effect; potency is the fitted concentration of half-maximal effect.

Activity change, negative = inhibition, inactive:
C/C=C/C=C/C(=O)O -9.3%, Cc1ccc(C)n1C(Cc1ccccc1)C(=O)O (centres undefined) 28.1%, O=c1c(-c2cccs2)nc2cnc(Oc3ccccc3)nc2n1-c1ccccc1 47.6%, CCc1c(C)nc2ncnn2c1N1CCC(C(=O)NCc2ccc3c(c2)OCO3)CC1 6.8%, CC(=O)Nc1cccc(Oc2cc(C#N)c(C#N)cc2N2CCOCC2)c1 -24.1%, CCCCCC(=O)Nc1ccc2oc(-c3ccncc3)nc2c1 -29.6%, CC(C)(C)[Si](OCC[C@@H]1C[C@@]1(C)[C@@H](NP(=O)(c1ccccc1)c1ccccc1)c1ccccc1)(c1ccccc1)c1ccccc1 -2.3%, COc1ccc(Cc2nnc(NS(=O)(=O)Cc3ccccc3)s2)cc1 -0.8%, c1cnn(-c2cc(N3CCOCC3)ncn2)c1 -1.2%, Cc1cccn2c(=O)c3cc(C#N)c(=O)n(CCCN4CCOCC4)c3nc12 2.6%, CCc1ccc(N(CC)c2ncnc3nc[nH]c23)cc1 14.7%, CCSc1ncnc2c(C#N)c3n(c12)CCCCC3 11.1%, Cc1ccnc(SCCn2c(N(C)Cc3ccccc3)nc3c2c(=O)n(C)c(=O)n3C)n1 0.1%, COc1ccc(COC(=O)c2n[nH]c3ccccc23)cc1F 18.2%, CCOC(=O)c1ccn(-c2nc(-c3ccco3)cc(C(F)(F)F)n2)n1 -22.9%, Cc1cc(=O)oc(C)c1C(=O)Nc1cnc2ccccc2c1 288%, CCOc1cc(C(=S)N2CCOCC2)ccc1O 1%, COc1ccccc1CNc1nc(-c2c(C)noc2C)nc2ccccc12 91.2%, COCCn1c(=O)[nH]c2cc(C(=O)NCc3cccnc3)ccc2c1=O 6.2%, O=C(CSc1nc2[nH]ncc2c(=O)n1-c1ccccc1)N1CCCc2ccccc21 13.4%, Cc1cccc(NC(=O)CSC(N)=O)c1C 3.4%, CCC[C@@H]1C[C@@]1(CCC)C(NS(=O)(=O)c1cccc2cccnc12)c1ccc(Cl)cc1 (some centres undefined) -15.3%, Cc1cccc(C(=O)O)c1[N+](=O)[O-] 11.9%, COc1ccc(N2C(=O)c3cccc4cccc(c34)C2=O)nn1 9.7%, COc1ccc(-c2n[nH]c(C)c2-c2ccc(OC)c(OC)c2)c(O)c1 1.1%, COc1cccc(Cn2c(=O)cnc3cncnc32)c1 -17.1%, COCCCNC(=O)CSc1nc2ccc(N3CCOCC3)cc2c(=O)n1CCc1ccccc1 -17.5%, CC(=O)CC(C)C -8.5%, Cc1ccccc1C(=O)O 1%, C=CCOC(=O)c1ccccc1C(=O)OCC=C 3.3%, CN(C)C(=O)/N=N\C(=O)N(C)C -7.5%, CC(=O)N1[C@H](C)C=C[C@]1(Cc1ccccc1)C(=O)NCc1ccccn1 0.2%, COc1ccccc1-c1cc(NCc2cccs2)ncn1 -0.6%, CCc1c(C)nc(N)n2c(SCC(=O)N3CCN(c4ccccc4)CC3)nnc12 1.5%, CC1(CCC(=O)OC2CCCCC2)OCCO1 -1.1% [at 11.4 µM], CCOC(=O)Cn1c2c(c(-c3ccccc3OC)cc1=O)CCCC2 0.5%, CN(C(=O)COc1ccccc1)c1nnc(-c2ccncc2)s1 -17.9%, COc1cccc(-c2nc3cc(C)ccc3o2)c1 -7.9%, CCN(CC)S(=O)(=O)N1CCC(C(=O)NC(C)CCc2ccccc2)CC1 (centres undefined) 6%, Cn1c(-c2ccco2)nc2cc3ccccc3cc21 97.4%, COC(=O)c1[nH]c2ccccc2c1NS(=O)(=O)c1ccc(OC)cc1OC 0.1%, COCC(C)NC(=O)c1ccc(Cl)c(Cl)c1 (centres undefined) 6.1%, Cc1nn2c3ccccc3nc2n(C)c1=O -16.6%, Cc1ccccc1NC(=O)c1ccccc1 0.4%, COc1ccc(-n2c(=O)c(C)nc3cnc(N4CCOCC4)nc32)cc1 -8.4%, Brc1ccc(OCCn2ccnc2)cc1 -24.1%, COCCn1c(=O)c(-c2cc(F)cc(F)c2)nc2cncnc21 -1.7%, CCCCCCN(C(=O)CCCCCN1C(=O)NC(c2ccc(C(F)(F)F)cc2)C(C(=O)OCc2ccccc2)=C1C)C(C(=O)NCCCC)c1ccc(OCC(=O)OC)c(C(=O)OC)c1 (centres undefined) 72.4%, O=C(O)/C(=C/c1c(C(=O)O)[nH]c2cc(Cl)cc(Cl)c12)c1ccccc1 -6.4%, COc1ccc(Cl)cc1S(=O)(=O)Nc1cccc(C(=O)O)c1 11.9%, O=C(OCC(COC(=O)c1ccccc1)(COC(=O)c1ccccc1)COC(=O)c1ccccc1)c1ccccc1 2.5%, COCCCn1c2nc3ccccc3nc2c2c(=O)n(Cc3ccc(Cl)cc3)c(C)nc21 13.7%, Cn1cccc1C(=O)N1CCC2(CC1)CN(c1cccc(-c3ccccc3)c1)C2 -8.2%, Cc1ccc2c(NC(=O)C3CC3)cccc2n1 -1.6%, CC(C)n1c(SCC(=O)Nc2ccccc2N2CCCCC2)nc2c1c(=O)n(C)c(=O)n2C 5%, Cc1ccc2nc(-c3ccccc3)cc(C(=O)O)c2c1 1.3%, CC1CC(c2ccccc2)n2nc(NC(=O)c3cccs3)nc2N1 (centres undefined) 7.4%, CC(C)C[C@@H](CC(=O)N[C@@H](CCC(=O)O)CC(=O)O)NC(=O)[C@@H]1CCCC[C@H]1NC(=O)C[C@@H](NC(=O)C[C@H](CO)NC(=O)[C@@H]1CCCC[C@H]1N)C(C)C -3.3%, CCCc1cc(=O)[nH]c(SCc2ccc(C#N)cc2)n1 2.2%, CCC(C)(C(=O)NC1CCCC1)N(C(=O)CNC(C)=O)c1ccc(C)cc1 (centres undefined) -10.2%, CCOC(=O)CSc1nnc(NC(=O)c2cccc(S(=O)(=O)N3CCCCC3)c2)s1 5.8%, CCCCN(CC)C(=O)CN(C)S(=O)(=O)c1cccc2nsnc12 -4.7%, COCCn1c(=O)c(CCc2ccccc2)nc2cnc(N3CCNCC3)nc21 10.5%, Oc1ccc(-c2csc(Nc3cccnc3)n2)cc1 -0.1%, Cc1cccc(Br)c1 0.5%, O=C1C(c2[nH]c3ccccc3c2O)=Nc2ccccc21 -20%, CCCCCCc1ccc(O)cc1O -23.7%, COC(=O)N1CCC2(CCCN(c3ccncc3)C2)CC1 19.9%, CCOC(=O)CSc1nc2c(sc(=S)n2CCc2ccccc2)c(=O)n1Cc1ccco1 98.7%, CO[C@@H]1/C=C\O[C@]2(C)Oc3c(C)c(O)c4c(O)c(c(CN(C)C)c(O)c4c3C2=O)NC(=O)/C(C)=C\C=C[C@@H](C)[C@@H](O)[C@H](C)[C@@H](O)[C@H](C)[C@H](OC(C)=O)[C@@H]1C 3.4% [at 11.4 µM], COc1ccc(N)c(OC)c1 -13.8%, Cc1cc2ccccc2n2c(SCC(=O)N3CCN(C(=O)c4ccco4)CC3)nnc12 6%, COC(=O)[C@H]1C[C@@H]1[C@H](NC(=O)Oc1ccc(F)cc1)c1ccccc1 -3.2%, COC(=O)[C@@]1(C)C=C[C@@H](Cc2ccccc2)N1C(C)=O -6.5%, CC(=O)NC(C(=O)NCC(N)=O)C(C)C (centres undefined) (Ac-[ξV]-Gly-NH2) -2.7%, COC(=O)CCNc1ccc2c(c1)OCCO2 1.2%, C1CCC2OC2C1 (centres undefined) 2.7%, CCN(CC)CCN1C(=O)C(=O)/C(=C(/O)c2ccccc2)C1c1ccccc1F (centres undefined) 6.1%, CC/C=C/C/C=C/C/C=C/CCCCCCCC(=O)OCC -12.2%, COc1cccc(-c2nc(Nc3ccncc3)c3ccccc3n2)c1 105%, CC(C)Nc1nc(N(c2ccccc2)c2ccccc2)nc(-n2ccnc2)n1 5%, Cc1cc(C)c2c(n1)nn1c(N3CCOCC3)cc(C)nc21 18.9%, Cc1noc(C)c1-c1cc(NCc2cccnc2)ncn1 5.5%, CC(=O)c1cccc(S(=O)(=O)N2CCC(n3nnc4cc(F)ccc43)CC2)c1 -5.9%, CCNC(=S)NCC -11.9%

Potency, inactive:
CCN(CC)C(=O)c1sc(NC(=O)c2ccco2)c(C#N)c1C, CC(=O)Oc1ccccc1C(=O)Nc1ncc([N+](=O)[O-])s1

Potency, active:
CCc1ccc2oc(-c3ccc(N)cc3)nc2c1 25.1 µM, COc1ccccc1-c1nc(NCc2cccs2)c2ccccc2n1 2.51 µM, CC(=O)N1CCC(C(=O)Nc2nc(-c3ccccc3)ns2)CC1 10 µM, N#Cc1c(N)sc2c1CCN(C(=O)OCc1ccccc1)C2 15.8 µM, Cc1nn2c3cc(N4CCOCC4)ccc3nc2c2ccccc12 12.6 µM, COC(=O)C1=C(C)NC2=C(C(=O)c3ccccc32)C1c1ccc(-c2ccc(C(=O)O)cc2)o1 (centres undefined) 25.1 µM, c1coc(-c2nc3nc4ccccc4n3nc2-c2ccco2)c1 3.16 µM, CCS(=O)(=O)N(C)[C@@H]1c2cc(C#N)ccc2OC(C)(C)[C@H]1O 39.8 µM, O=C(NCc1ccco1)c1cccn2c(=O)c3cc(Br)ccc3nc12 25.1 µM, COc1ccc(C(=O)N/N=C2/C(=O)c3c(C)cc(C)cc3CC2(C)C)cc1 5.01 µM, CCN1C(=O)c2cccc3c(N)ccc1c23 25.1 µM, CCOc1ccc(NCCC(=O)c2ccc3c(c2)OCO3)cc1 25.1 µM, N#Cc1nc(N)nc(N(c2ccccc2)c2ccccc2)n1 7.94 µM, Clc1cccc(-c2nc3nc4ccccc4nc3n2Cc2ccco2)c1 15.8 µM, CC[N+](C)(CC)CCC[n+]1c(-c2ccccc2)c2cc(N)ccc2c2ccc(N)cc21 1.58 µM, CC(C)[C@H](CO)Nc1nc(Nc2cc(N)cc(Cl)c2)c2ncn(C(C)C)c2n1 31.6 µM, Cc1ccc(Cn2c(C)nc3c(c2=O)c2nc4ccccc4nc2n3Cc2ccco2)cc1 25.1 µM, CCCS(=O)(=O)Nc1c(C(=O)O)[nH]c2ccccc12 25.1 µM, CC[C@@H]1Cc2cc(O)ccc2C2=C1c1ccc(O)cc1C[C@H]2CC 25.1 µM, COCCn1c(=O)c(-c2cc(F)cc(F)c2)nc2cnc(N3CCNCC3)nc21 3.16 µM, COC(=O)c1cnn2c(C(F)(F)F)cc(-c3ccco3)nc12 15.8 µM, O=C1c2ccccc2-c2ncnc3c(N4CCOCC4)cc(N4CCOCC4)c1c23 5.01 µM
